Legend:
Test in all cases: log2 ratio of Biotin-Ahx-Ub-VS probe labelling (fragment/DMSO); higher = less target engagement (more negative = stronger competition), active = hit call of the paper (q ≤ 0.05, log2 ratio ≤ -1)
Conditions in all cases: compound concentration: 200 uM; treatment time: 3 h
ALG13 = molecular target: T1, ALG13 (UniProt Q9NP73)
T1 sequence (whole entry): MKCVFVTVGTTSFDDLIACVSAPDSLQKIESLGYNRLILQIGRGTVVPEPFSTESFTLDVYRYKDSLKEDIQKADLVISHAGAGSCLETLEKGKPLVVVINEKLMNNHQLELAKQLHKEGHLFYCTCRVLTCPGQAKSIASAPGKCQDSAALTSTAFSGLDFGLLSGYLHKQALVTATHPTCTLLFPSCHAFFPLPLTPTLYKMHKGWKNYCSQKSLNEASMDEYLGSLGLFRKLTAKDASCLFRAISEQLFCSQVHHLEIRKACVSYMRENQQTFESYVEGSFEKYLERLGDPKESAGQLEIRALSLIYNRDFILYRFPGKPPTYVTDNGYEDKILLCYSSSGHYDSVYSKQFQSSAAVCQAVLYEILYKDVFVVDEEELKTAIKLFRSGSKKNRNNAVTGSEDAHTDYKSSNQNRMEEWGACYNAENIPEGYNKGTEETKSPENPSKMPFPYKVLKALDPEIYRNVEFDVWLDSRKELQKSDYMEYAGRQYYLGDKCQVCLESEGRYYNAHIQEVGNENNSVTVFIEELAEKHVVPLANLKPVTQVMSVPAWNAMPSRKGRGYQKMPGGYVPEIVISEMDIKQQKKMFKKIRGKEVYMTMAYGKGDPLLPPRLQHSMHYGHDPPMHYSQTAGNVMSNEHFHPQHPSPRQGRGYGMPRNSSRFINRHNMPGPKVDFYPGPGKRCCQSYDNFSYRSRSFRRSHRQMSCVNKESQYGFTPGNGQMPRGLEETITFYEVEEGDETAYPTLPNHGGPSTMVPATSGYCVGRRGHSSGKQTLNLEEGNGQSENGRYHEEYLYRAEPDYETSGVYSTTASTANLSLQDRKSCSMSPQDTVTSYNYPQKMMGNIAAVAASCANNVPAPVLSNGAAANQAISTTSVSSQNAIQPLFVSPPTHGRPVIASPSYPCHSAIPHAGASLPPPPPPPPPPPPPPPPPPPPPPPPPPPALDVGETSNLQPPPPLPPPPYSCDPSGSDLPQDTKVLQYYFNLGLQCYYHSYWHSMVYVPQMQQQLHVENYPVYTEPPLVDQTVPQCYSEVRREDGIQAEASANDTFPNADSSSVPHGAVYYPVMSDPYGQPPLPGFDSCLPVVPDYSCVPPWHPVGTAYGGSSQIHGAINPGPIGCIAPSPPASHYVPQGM
In short: (§1)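 Global-median-normalised Spectronaut label-free quantities were compared by unpaired t-test, and values are average log2 ratios of fragment over vehicle. Only proteins with ≥2 unique peptides were used. HEK293T lysate (495 µg per sample) was treated in triplicate with fragment at 200 µM or vehicle for 3 h and then with Biotin-Ahx-Ub-VS at 0.5 µM final for 1 h. Labelled DUBs were then NeutrAvidin-enriched, digested with LysC and trypsin, and run by diaPASEF LC-MS/MS.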

ATXN3 = ATXN3 (UniProt P54252)
In short: as §1

BAP1 = molecular target: T2, BAP1 (UniProt Q92560)
T2 sequence (whole entry): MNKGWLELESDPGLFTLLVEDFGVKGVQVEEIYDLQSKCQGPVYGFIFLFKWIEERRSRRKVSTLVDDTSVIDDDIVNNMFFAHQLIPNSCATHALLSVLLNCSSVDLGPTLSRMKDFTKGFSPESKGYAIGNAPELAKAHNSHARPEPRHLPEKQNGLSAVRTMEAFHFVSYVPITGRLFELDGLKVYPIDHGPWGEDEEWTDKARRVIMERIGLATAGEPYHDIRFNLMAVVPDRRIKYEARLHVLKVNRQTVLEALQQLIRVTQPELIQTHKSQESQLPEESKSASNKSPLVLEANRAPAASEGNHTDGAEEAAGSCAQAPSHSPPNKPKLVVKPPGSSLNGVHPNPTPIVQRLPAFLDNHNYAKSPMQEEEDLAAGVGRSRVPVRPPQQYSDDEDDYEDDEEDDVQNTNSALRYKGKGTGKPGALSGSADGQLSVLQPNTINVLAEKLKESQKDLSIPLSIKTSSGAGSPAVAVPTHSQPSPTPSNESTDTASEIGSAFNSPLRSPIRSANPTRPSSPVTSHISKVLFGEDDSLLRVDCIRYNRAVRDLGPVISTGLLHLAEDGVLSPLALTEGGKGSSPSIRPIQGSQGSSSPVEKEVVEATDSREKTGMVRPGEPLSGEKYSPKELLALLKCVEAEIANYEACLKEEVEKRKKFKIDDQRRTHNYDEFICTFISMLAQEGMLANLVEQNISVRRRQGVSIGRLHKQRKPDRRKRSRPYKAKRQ
In short: as §1

EIF3F = EIF3F (UniProt O00303)
In short: as §1

EIF3H = EIF3H (UniProt O15372)
In short: as §1

FAM105A = molecular target: T3, FAM105A (UniProt Q9NUU6)
T3 sequence (whole entry): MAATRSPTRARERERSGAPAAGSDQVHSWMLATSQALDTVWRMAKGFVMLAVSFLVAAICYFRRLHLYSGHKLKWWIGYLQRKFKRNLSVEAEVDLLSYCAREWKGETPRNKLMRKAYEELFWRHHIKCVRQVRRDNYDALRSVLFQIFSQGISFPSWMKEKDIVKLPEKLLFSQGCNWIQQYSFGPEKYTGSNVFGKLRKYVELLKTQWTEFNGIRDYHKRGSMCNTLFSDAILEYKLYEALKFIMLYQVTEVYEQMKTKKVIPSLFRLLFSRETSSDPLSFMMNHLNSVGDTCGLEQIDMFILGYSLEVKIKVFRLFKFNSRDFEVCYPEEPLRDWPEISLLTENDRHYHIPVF
In short: as §1

OTUB1 = OTUB1 (UniProt Q96FW1)
In short: as §1

OTUD4 = molecular target: T4, OTUD4 (UniProt Q01804)
T4 sequence (whole entry): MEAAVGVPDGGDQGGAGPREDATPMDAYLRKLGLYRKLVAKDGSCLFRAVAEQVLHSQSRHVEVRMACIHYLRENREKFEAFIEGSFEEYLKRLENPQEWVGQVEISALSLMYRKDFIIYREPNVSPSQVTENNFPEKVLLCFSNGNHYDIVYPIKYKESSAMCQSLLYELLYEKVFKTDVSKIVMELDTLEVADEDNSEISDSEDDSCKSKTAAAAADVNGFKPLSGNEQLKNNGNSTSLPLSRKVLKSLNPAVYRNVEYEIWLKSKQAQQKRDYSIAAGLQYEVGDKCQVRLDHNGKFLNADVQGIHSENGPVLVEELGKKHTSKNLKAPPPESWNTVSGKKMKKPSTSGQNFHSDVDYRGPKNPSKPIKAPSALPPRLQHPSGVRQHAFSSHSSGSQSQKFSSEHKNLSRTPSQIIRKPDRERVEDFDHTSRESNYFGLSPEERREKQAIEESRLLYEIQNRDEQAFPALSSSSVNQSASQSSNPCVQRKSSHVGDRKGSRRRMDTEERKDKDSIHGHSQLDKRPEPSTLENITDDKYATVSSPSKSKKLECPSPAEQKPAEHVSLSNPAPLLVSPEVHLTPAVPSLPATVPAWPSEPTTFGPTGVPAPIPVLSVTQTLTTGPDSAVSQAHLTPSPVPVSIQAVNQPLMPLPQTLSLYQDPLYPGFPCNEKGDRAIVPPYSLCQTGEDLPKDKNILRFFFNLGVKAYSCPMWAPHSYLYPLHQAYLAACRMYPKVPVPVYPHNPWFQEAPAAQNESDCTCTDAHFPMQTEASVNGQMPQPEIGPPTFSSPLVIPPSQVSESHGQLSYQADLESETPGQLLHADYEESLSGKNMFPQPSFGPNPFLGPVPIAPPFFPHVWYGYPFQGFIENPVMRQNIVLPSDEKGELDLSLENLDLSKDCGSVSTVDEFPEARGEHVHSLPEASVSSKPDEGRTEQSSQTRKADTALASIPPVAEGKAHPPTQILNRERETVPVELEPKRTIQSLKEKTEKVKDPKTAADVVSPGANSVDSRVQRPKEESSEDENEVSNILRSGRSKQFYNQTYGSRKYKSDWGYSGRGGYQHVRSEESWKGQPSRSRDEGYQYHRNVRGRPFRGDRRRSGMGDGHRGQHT
In short: as §1

OTUD5 = molecular target: T5, OTUD5 (UniProt Q96G74)
T5 sequence (whole entry): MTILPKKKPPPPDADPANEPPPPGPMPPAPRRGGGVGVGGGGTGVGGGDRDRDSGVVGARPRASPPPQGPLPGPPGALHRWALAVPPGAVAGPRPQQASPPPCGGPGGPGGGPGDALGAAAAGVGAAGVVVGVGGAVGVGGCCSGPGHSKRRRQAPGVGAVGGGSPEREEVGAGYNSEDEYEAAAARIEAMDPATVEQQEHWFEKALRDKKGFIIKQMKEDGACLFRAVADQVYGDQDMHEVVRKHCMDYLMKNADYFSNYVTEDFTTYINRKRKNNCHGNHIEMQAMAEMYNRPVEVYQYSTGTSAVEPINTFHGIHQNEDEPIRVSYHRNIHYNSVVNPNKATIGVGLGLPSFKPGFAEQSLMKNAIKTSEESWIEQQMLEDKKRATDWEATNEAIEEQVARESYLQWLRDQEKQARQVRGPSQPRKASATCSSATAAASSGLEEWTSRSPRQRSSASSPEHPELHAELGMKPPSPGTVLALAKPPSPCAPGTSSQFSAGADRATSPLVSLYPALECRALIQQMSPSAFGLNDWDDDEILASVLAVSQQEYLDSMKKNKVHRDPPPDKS
In short: as §1

Measured: log2 ratio of Biotin-Ahx-Ub-VS probe labelling

EIF3H, sequence (O15372 whole entry): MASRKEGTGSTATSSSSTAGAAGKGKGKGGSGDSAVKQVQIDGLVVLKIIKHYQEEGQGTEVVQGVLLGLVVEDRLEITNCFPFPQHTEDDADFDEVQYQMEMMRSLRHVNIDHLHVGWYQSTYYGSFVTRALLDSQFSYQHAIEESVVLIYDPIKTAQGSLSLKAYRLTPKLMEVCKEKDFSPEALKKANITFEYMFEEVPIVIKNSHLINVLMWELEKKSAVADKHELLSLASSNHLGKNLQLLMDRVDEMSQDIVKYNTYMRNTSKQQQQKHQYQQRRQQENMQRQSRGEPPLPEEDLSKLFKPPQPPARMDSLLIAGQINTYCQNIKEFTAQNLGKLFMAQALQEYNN
EIF3F, sequence (O00303 whole entry): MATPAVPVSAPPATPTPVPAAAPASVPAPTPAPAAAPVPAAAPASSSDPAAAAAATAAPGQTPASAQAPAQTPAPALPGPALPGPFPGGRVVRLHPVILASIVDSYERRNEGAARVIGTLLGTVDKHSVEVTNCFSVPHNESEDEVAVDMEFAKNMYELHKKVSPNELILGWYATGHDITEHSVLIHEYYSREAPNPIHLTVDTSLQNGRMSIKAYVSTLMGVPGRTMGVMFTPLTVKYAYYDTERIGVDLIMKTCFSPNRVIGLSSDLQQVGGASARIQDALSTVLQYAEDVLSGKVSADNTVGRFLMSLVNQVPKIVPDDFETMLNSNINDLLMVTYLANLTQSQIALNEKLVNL
OTUB1, sequence (Q96FW1 whole entry): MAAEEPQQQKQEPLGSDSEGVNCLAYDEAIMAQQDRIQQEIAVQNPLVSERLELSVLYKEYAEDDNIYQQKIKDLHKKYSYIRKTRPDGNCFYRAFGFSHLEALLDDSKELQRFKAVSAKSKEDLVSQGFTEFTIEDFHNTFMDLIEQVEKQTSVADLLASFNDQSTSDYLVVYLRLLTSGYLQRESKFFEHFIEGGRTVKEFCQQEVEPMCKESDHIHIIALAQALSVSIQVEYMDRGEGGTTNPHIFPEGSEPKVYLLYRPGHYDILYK
ATXN3, sequence (P54252 whole entry): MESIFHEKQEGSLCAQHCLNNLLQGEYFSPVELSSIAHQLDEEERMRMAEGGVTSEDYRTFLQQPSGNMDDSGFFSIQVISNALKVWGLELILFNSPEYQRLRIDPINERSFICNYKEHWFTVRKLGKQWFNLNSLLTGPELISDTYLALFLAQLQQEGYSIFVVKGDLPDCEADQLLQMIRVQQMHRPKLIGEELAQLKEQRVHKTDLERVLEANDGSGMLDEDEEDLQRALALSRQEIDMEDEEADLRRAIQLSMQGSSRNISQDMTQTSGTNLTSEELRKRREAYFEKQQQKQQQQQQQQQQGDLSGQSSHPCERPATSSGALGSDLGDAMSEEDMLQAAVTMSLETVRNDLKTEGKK

Cl.O=C(CCl)NC1(c2ncccn2)CCC1
inactive: ALG13 0.0863 | ATXN3 0.0333 | BAP1 -0.171 | EIF3F -0.137 | EIF3H 0.137 | FAM105A -0.242 | OTUB1 -0.293 | OTUD4 -0.17 | OTUD5 0.0342

O=C(CCl)NC1CCN(C(=O)C2CCCCC2)CC1
inactive: ALG13 -0.358 | ATXN3 -0.103 | EIF3F -0.569 | EIF3H 0.155 | FAM105A -0.0528 | OTUB1 -0.0801 | OTUD4 0.0192 | OTUD5 -0.0926
active: BAP1 -1.71

CCN(C(=O)CCl)C1CCS(=O)(=O)C1 (stereo not given)
inactive: ALG13 -0.231 | ATXN3 -0.159 | BAP1 -0.0461 | EIF3F -0.357 | EIF3H 0.227 | FAM105A 0.291 | OTUB1 -0.59 | OTUD4 -0.679 | OTUD5 -0.272

O=C(CCl)N[C@H]1CC[C@@H](CO)CC1
inactive: ALG13 0.27 | ATXN3 -0.868 | EIF3F -0.486 | EIF3H 0.0529 | FAM105A -0.00946 | OTUB1 -0.626 | OTUD4 -0.852 | OTUD5 -0.686
active: BAP1 -1.34

CC(O)CC1CCN(C(=O)CCl)CC1 (stereo not given)
inactive: ALG13 -0.345 | ATXN3 -0.291 | BAP1 -0.221 | EIF3F -0.0746 | EIF3H 0.247 | FAM105A -0.12 | OTUB1 0.128 | OTUD4 0.0747 | OTUD5 -0.195

Cc1cc(C(=O)NC2CCN(C(=O)CCl)CC2)no1
inactive: ALG13 0.0715 | ATXN3 -0.572 | BAP1 -0.339 | EIF3F -0.05 | EIF3H 0.0609 | FAM105A 0.133 | OTUB1 -0.0459 | OTUD4 -0.297 | OTUD5 -0.298

Cc1nc(CNC(=O)CCl)c2ccccn12.Cl
inactive: ALG13 -0.085 | ATXN3 -0.101 | BAP1 -0.847 | EIF3F -0.26 | EIF3H 0.233 | FAM105A -0.142 | OTUB1 -0.107 | OTUD4 -0.199 | OTUD5 -0.159

C/C(=C\CNC(=O)CCl)c1cnn(C)c1.Cl
active: BAP1 -1.56
inactive: ALG13 0.0802 | ATXN3 -0.277 | EIF3F -0.217 | EIF3H 0.0454 | FAM105A 0.298 | OTUB1 -0.376 | OTUD4 0.00615 | OTUD5 -0.115

O=C(CCl)NCCc1ccc2c(c1)OCCO2
inactive: ALG13 -0.0432 | ATXN3 -0.16 | EIF3F -0.184 | EIF3H 0.186 | FAM105A 0.307 | OTUB1 -0.173 | OTUD4 -0.539 | OTUD5 -0.693
active: BAP1 -1.7

Cc1cc(CC(C)NC(=O)CCl)n[nH]1 (stereo not given)
inactive: ALG13 0.0722 | ATXN3 -0.115 | BAP1 -0.509 | EIF3F -0.138 | EIF3H -0.131 | FAM105A 0.19 | OTUB1 0.11 | OTUD4 -0.115 | OTUD5 -0.0107

CCc1c[nH]c(CNC(=O)CCl)n1.Cl
inactive: ALG13 0.0285 | ATXN3 -0.421 | BAP1 -0.464 | EIF3F -1.13 | EIF3H 0.281 | FAM105A 0.0309 | OTUB1 -0.461 | OTUD4 -0.214 | OTUD5 -0.482

Cc1nc(CN2CCN(C(=O)CCl)CC2)cs1
inactive: ALG13 0.271 | ATXN3 -0.309 | BAP1 -0.469 | EIF3F -0.26 | EIF3H 0.0747 | FAM105A 0.151 | OTUB1 0.0298 | OTUD4 -0.0355 | OTUD5 -0.265

CC(NC(=O)CCl)c1cccc(Cl)c1 (stereo not given)
inactive: ALG13 0.0326 | ATXN3 -0.401 | EIF3F 0.0315 | EIF3H 0.0634 | FAM105A -0.0535 | OTUB1 0.0729 | OTUD4 -0.705 | OTUD5 -0.433
active: BAP1 -3.17

Cc1ccc(CN(CCO)C(=O)CCl)cc1
inactive: ALG13 0.163 | ATXN3 -0.225 | EIF3F 0.0155 | EIF3H 0.0625 | FAM105A 0.0195 | OTUB1 -0.0318 | OTUD4 -0.355 | OTUD5 -0.372
active: BAP1 -1.12

O=C(CCl)NC1CCC(C(F)(F)F)CC1 (stereo not given)
inactive: ALG13 0.187 | ATXN3 -0.373 | EIF3F -0.798 | EIF3H -0.225 | FAM105A -0.0674 | OTUB1 0.207 | OTUD4 -0.576 | OTUD5 -0.288
active: BAP1 -1.11

— the supplement of paper PMC11732987, “Enantioselective OTUD7B fragment discovery through chemoproteomics screening and high-throughput optimisation” (Communications Chemistry, 2025)
